The text below walks through data of PubChem BioAssay AID720504 (National Center for Advancing Translational Sciences (NCATS), 2013).

In all, about 360,000 compounds went through this assay and about 10,000 (2.8%) were called active. Inconclusive results (about 4%) are left out. Many of the other results were omitted from the sample, so actives are more common in it than they were. Values without a mark were called inactive. Calls follow the shape of the dose curve; as a rule, active = well fitted inhibition curve with a large enough effect; inconclusive = small, poorly fitted or top-dose-only effect; inactive = flat fitted curve, though single readings scatter.
% is scaled to controls: 0 for no effect and ±100 for the full control effect; potency is read from the fitted curve at half-maximal effect.

Chain of Serine/threonine-protein kinase PLK1 (Homo sapiens) (P53350 whole entry, looked up, the tested form may be a part): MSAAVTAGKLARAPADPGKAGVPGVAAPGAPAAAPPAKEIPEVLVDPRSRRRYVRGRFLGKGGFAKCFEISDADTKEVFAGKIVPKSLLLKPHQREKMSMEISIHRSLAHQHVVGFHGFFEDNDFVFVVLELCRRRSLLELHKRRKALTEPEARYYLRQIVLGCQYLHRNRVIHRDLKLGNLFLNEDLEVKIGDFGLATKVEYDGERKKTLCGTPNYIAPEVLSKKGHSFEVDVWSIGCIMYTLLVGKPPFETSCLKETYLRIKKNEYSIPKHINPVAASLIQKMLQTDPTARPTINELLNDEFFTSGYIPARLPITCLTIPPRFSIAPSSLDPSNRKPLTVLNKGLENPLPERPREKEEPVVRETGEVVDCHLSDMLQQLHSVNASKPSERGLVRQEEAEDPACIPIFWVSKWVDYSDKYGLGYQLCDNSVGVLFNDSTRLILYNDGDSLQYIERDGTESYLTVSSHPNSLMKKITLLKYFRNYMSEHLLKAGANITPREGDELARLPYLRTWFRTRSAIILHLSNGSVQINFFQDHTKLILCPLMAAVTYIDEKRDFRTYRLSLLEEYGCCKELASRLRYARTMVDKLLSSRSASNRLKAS

This assay addresses Serine/threonine-protein kinase PLK1 (Homo sapiens) (UniProt P53350). The assay can be described thus: qHTS for Inhibitors of PLK1-PDB (polo-like kinase 1 - polo-box domain): Primary Screen. Also: nearly all actives have a fitted effect of over 65% in size. As to max response, negative = inhibition: series mostly up to about 57 µM. Particulars: Plk1 PBD binding of FITC phosphopeptide, fluorescence polarization. (In general: In qHTS, concentration-response curves come from the screen itself.)
Consider `COc1ccc(CNC(=O)CCn2cccc2)cc1`, for which the max response, negative = inhibition is 1.6%. Turning to `CSc1nc(C)cc(SC(C(C)=O)C(=O)Nc2ccccc2)n1` (stereo not drawn), the Potency is 26.7 µM (active).

With `O=C(C=CC(=O)Nc1ccc(F)cc1F)Nc1ccc(F)cc1F`, the max response, negative = inhibition is 0.443%. For `O=C(NCc1nnnn1-c1ccc(Cl)cc1)c1ccc2c(c1)OCO2`, the max response, negative = inhibition is -15.4%. Turning to `Cc1cccc(NC(=O)CN2CCCN(S(=O)(=O)c3ccc(Br)s3)CC2)c1`, the Potency is 21.2 µM (active).

On to `S=c1[nH]c2ccccc2c2ccccc12`, for which the Potency was 18.9 µM (active). With `CC(C)NC(=O)C1(C)CCCCCN1C(=O)c1ccc(-c2ccccc2)cc1` (stereo not drawn), the max response, negative = inhibition is -8.92%. As for `COc1ccccc1-c1cc2nc(NCc3cccc(Cl)c3)ccn2n1`, the max response, negative = inhibition was -9.83%. On to `CSc1ncc(Sc2ccccc2)c(C(=O)O)n1`, for which the Potency is 23.8 µM (active). For the compound `CCNCCC(=O)N1c2ccccc2Sc2ccc(NC(=O)OCC)cc21`, the max response, negative = inhibition was 4.19%. Still for that read-out and setting: the result for `COc1ccccc1Cc1c(-c2ccc(Cl)cc2)nc2ccc(Cl)cn12` reads -19.7%; that for `CC(C)(C)C1CCC(=O)N2CCC[C@]2(c2ccccc2)C1` (stereo partly drawn), -8.62%. In the case of `FC(F)(F)Oc1ccccc1C(c1nnnn1C1CCCCC1)N1CCN(C/C=C/c2ccccc2)CC1` (stereo not drawn), the max response, negative = inhibition is -10.7%. The same measure, in the same setting: the figure for `CC1(C(=O)NS(=O)(=O)c2ccc(Cl)cc2)CCN1C(=O)CC1CCCC1` (stereo not drawn) is -6.5%.

In the case of `COc1ccc(N2c3ccccc3CN(Cc3ccccc3)[C@@H](C)[C@H]2Cc2ccc(-c3ccccc3)cc2)cc1`, the max response, negative = inhibition was 3.32%. Regarding `Cc1ccccc1C#CC1=CC(=O)CC(C)(C)C1`, the max response, negative = inhibition is -11.2%. With `CCOC(=O)c1c(Cc2ccc(Cl)cc2)c[nH]c1C`, the max response, negative = inhibition was -3.47%. On the same count and under the same terms, the figure for `CCOC(=O)c1c(NC(=S)SC)sc(C(=O)N2CCc3ccccc3C2)c1C` is -5.18%; for `COc1ccc(C=C2CCC3C(CCCC34OCCO4)C2=O)cc1` (stereo not drawn) it is -14.1%. For the compound `Nc1ncnc2c1ncn2[C@@H]1O[C@H](C(=O)NCC(F)(F)F)[C@@H](O)[C@H]1O`, the max response, negative = inhibition is -5.72%.

Turning to `COc1ccc([C@H]2CC(=O)C[C@@H](CCn3cc(CC4CCCC4)nn3)O2)cc1`, the max response, negative = inhibition is 2.62%. Turning to `Cc1cc(C)c(NC(=S)N2CCCC2C(=O)O)c(C)c1` (stereo not drawn), the Potency was 6.7 µM (active). As to `Cc1nn(C(C)C(=O)NCCC2=CCCCC2)c(=O)c2nn(-c3ccccc3)c(C)c12` (stereo not drawn), the max response, negative = inhibition is -7.54%.

In the case of `O=C(Nc1nsc(-c2ccccc2)n1)c1ccncc1`, the max response, negative = inhibition was 0.306%. As for `COc1ccc(CN(C)C(=O)Cc2ccsc2)c(OC)c1OC`, the max response, negative = inhibition is -14.4%. Take `COC(=O)[C@@]12C[C@@H](CC(=O)NCCCCc3ccccc3)C(=O)N(CCc3ccc(OC)c(OC)c3)C1=CCC(C)(C)C2`: the max response, negative = inhibition was -6.86%. For the compound `COC(=O)C1(C(=O)OC)C/C=C\CN(S(=O)(=O)c2ccccc2[N+](=O)[O-])CCC1`, the max response, negative = inhibition is 3.46%. Same read-out and setting: the result for `O=C(NCCS(=O)(=O)N1CCN(c2ccccc2)CC1)c1cc(=O)c2ccccc2o1` reads -10.4%. As to `CCCc1cc(=O)oc2c(C)c(OCC(=O)Nc3ccccn3)ccc12`, the max response, negative = inhibition is 7.66%. Same read-out and setting: the result for `CC(=O)Nc1cncc(-c2ccccc2CO)n1` reads 3.65%.

For `CCOC(=O)c1c(NC(=O)C(C)Sc2c[nH]c3ccccc23)sc2c1CCC2` (stereo not drawn), the max response, negative = inhibition is -20.8%. Consider `CCCCN(C=O)c1c(CC)nc2c(OCCC3CCCCC3)cccn12`, for which the max response, negative = inhibition was -1.3%. The same measure, in the same setting: the result for `COCCNc1ncnc2c1ncn2[C@H]1CN(CCN2CCOCC2)C[C@@H](CO)O1` reads -5.67%; that for `COc1ccc(Cn2c(=O)oc3ccccc32)cc1`, -4.16%; that for `CCCC(=O)N1CCC1(C)C(=O)NS(=O)(=O)c1ccc(Cl)cc1` (stereo not drawn), -0.638%. For the compound `Clc1ccc2c(c1)C1=C(C(c3ccncc3)O2)C(c2ccc(Br)cc2)n2ncnc2N1` (stereo not drawn), the max response, negative = inhibition is -0.898%.

With `CCc1ccccc1NC(=O)CN1CCN(C(=O)c2cc(C3CC3)nn2-c2ccccc2)CC1`, the max response, negative = inhibition is 7.48%. For `Fc1ccc(COc2ccc(-c3nnco3)cc2)cc1`, the max response, negative = inhibition was 2.81%. Same read-out and setting: the figure for `NCCCCC(C(=O)O)N(C(=O)OCc1ccccc1)C(=O)OCc1ccccc1` (stereo not drawn) is -19.2%. Take `C#CCN(C[C@H]1[C@H](OC(=O)NC2CCCC2)[C@H](OC(=O)NC2CCCC2)C[C@H]2C(=O)N(c3ccccc3)C(=O)[C@@H]12)S(=O)(=O)c1ccc(C)cc1`: the max response, negative = inhibition was -0.644%. As for `CCC(C(=O)NCc1cccnc1)n1nc(C)c2sc3ccccc3c2c1=O` (stereo not drawn), the Potency was 26.7 µM (active). `COc1ccc(CS(=O)/C(Cl)=C(/Cl)C(=O)Nc2ccc(OC)nc2)cc1` (stereo not drawn): the Potency is 2.67 µM (active).

For `COc1ccc2c(c1)C(=C(C#N)C#N)C(=O)N2CCc1ccccc1`, the Potency was 2.67 µM (active).

`CCCNC(=O)C1(C)CCCN(C(=O)c2oc3ccccc3c2C)C1` (stereo not drawn): the max response, negative = inhibition is -5.78%. For the compound `Cc1ccc(C(=O)N2CCCC2)c(F)c1F`, the Potency is 21.2 µM (active). Turning to `COc1ccc(C(=O)C(OP(=O)(OC)OC)c2ccccc2OC)cc1` (stereo not drawn), the max response, negative = inhibition is -7.71%. Regarding `CCOc1ccc2nc(NCCNC(=O)C(C)(C)C)c(C)cc2c1`, the Potency is 26.7 µM (active).

On to `COc1cccc(NC(=O)CN2CCN(CC(=O)Nc3ccccc3Cl)CC2)c1`, for which the max response, negative = inhibition was -1.84%. With `O=C(Nc1ccc(S(=O)(=O)N2CCOCC2)cc1)C1CCN(S(=O)(=O)c2ccc(Cl)cc2)CC1`, the max response, negative = inhibition is 3.5%. The same measure, in the same setting: the figure for `CC1=C(C(=O)N(C(C)C)C(C)C)CC(CC(=O)NCCCCc2ccccc2)C(=O)N1CCC1=CCCCC1` (stereo not drawn) is 1.49%; for `O=S1(=O)CC(N2CCN(Cc3ccccc3F)CC2)CN1Cc1cn(Cc2ccccc2)nn1` (stereo not drawn) it is 0.233%; for `CCOc1ccc(CCN2C(=S)N([C@@H](CC(C)C)CN3CCC[C@@H]3CN3C(=S)NC[C@@H]3Cc3ccc(O)cc3)C[C@@H]2CC(C)C)cc1` it is 5.19%. The same measure, in the same setting: the result for `COC(=O)C[C@@H]1C=C[C@@H](NS(=O)(=O)c2cccc(OC)c2)[C@@H](CO)O1` reads -1.82%; that for `COCCCn1c(=O)/c(=C/c2ccccc2OC(C)C)s/c1=C(\C#N)C(=O)Nc1ccc(C(=O)O)cc1`, -29.5%; that for `Cc1nccn1-c1ccc(NC(=O)[C@H]2O[C@@H](n3cnc4c(N)ncnc43)[C@H](O)[C@@H]2O)cc1`, -3.34%. Consider `O=C(NCc1cccnc1)c1cc(C2CCCCN2C(=O)CCc2ccccc2)on1` (stereo not drawn), for which the max response, negative = inhibition is -11.3%. The same measure, in the same setting: the result for `Cc1ccc(CNC(=O)Nc2nnc([C@H]3C[C@H](O)[C@@H](CO)O3)s2)cc1` reads 6.99%.

`OC[C@@H]1CN(Cc2cccs2)C[C@H](n2cnc3c(NC4CCCC4)ncnc32)O1`: the max response, negative = inhibition was -8.04%. On the same count and under the same terms, the result for `O=C(CC(Cc1ccccc1)C(=O)O)NCCc1ccc2c(c1)OCO2` (stereo not drawn) reads -0.693%; that for `CN(C)[C@@H]1C(=O)C(C(N)=O)=C(O)[C@@]2(O)C(=O)C3=C(O)c4c(O)ccc(Cl)c4[C@@H](O)[C@H]3C[C@@H]12`, -16.8%. Consider `CN(Cc1ccccc1F)C(=O)C(Cc1ccccc1)NC(=O)c1ccccc1` (stereo not drawn), for which the max response, negative = inhibition is -7.43%. Still for that read-out and setting: the figure for `O=C(Nn1cnnc1)c1ccc([N+](=O)[O-])cc1` is -3.8%. Take `CCOC(=O)N1CCN(C(=O)C[C@@H]2C[C@@]3(C(=O)OC)CC(C)(C)CC=C3N(Cc3ccco3)C2=O)CC1`: the max response, negative = inhibition is 2.41%. For `O=Nc1c(O)cc(O)c2ccccc12`, the max response, negative = inhibition is -5.49%. On the same count and under the same terms, the figure for `O=C(Nc1ccc(S(=O)(=O)Nc2ncccn2)cc1)C12CC3CC(CC(C3)C1)C2` is -7.71%; for `CC1(C(=O)NCc2ccc(F)c(F)c2)Cc2c(-c3ccc4c(c3)OCO4)ccnc2O1` (stereo not drawn) it is 5.1%.

`CCCNC(=O)C1(C)CCN1C(=O)Cc1ccc(-c2ccccc2)cc1` (stereo not drawn): the max response, negative = inhibition was -9.86%.

On to `Clc1c(OCCCn2ccnc2)ccc2ccccc12`, for which the max response, negative = inhibition was -25.1%. For `CC(=O)N(C1=C(Cl)C(=O)c2ccccc2C1=O)c1ccc(C(=O)O)cc1`, the Potency was 2.99 µM (active). For `Cc1ccc(C(=O)Nc2nc(N)n(-c3ccccc3)n2)cc1`, the max response, negative = inhibition was -8.25%. Still for that read-out and setting: the result for `Cc1ccc(S(=O)(=O)N[C@H]2CCC[C@@H]2O)cc1` reads -13.6%.

As to `NC(=O)C1(Nc2ccccc2Cl)CCCC1`, the max response, negative = inhibition is -11.6%. On to `COc1ccc(-c2cc(NC=O)c3ncc(-c4cc(OC)c(OC)c(OC)c4)n3c2)c(OC)c1`, for which the max response, negative = inhibition is -18.1%. The same measure, in the same setting: the figure for `CNC(=O)c1ccc(CN(C)C(=O)c2cc(C3CC3)nc3c2cnn3C(C)C)cc1` is -13.7%; for `CC1CCCC(NC(=O)COC(=O)c2ccccc2C(=O)N(C)C2CCCCC2)C1C` (stereo not drawn) it is -13.1%; for `Cc1cc(C)c(C#N)c(SCc2ccc3c(c2)OCO3)n1` it is -1.63%. For the compound `O=C(Nc1cccc2ccccc12)c1[nH]c(-c2ccccc2)c2c1C(=O)N(C1CC1)C2=O`, the max response, negative = inhibition was -21.7%. As for `CN(CCc1ccccn1)C(=O)c1ccc(OC2CCN(Cc3ccccn3)CC2)cc1`, the max response, negative = inhibition is 5.54%. As for `CCOC(=O)c1sc(NC(=O)CSc2nc(C)cc(C(F)(F)F)n2)c(C#N)c1C`, the Potency is 2.99 µM (active).

Take `CCCCC1(C(=O)OCC)NC(c2ccc(O)cc2)C2C(=O)N(c3ccccc3)C(=O)C21` (stereo not drawn): the Potency is 11.9 µM (active). In the case of `COc1ccc(-c2csc(C(O)c3cccc(Cl)c3)n2)cn1` (stereo not drawn), the max response, negative = inhibition was -6.07%.

`O=C(Nc1n[nH]c(C(F)(F)F)n1)c1cccs1`: the max response, negative = inhibition was -23.4%. On to `Cc1ccc(NC(=S)NCCc2ccc(Cl)cc2)c(C)c1`, for which the max response, negative = inhibition was -3.36%. The same measure, in the same setting: the figure for `CC1(C(=O)NS(=O)(=O)c2cccc(OC(F)F)c2)CCN1C(=O)COc1ccc(Cl)cc1` (stereo not drawn) is 3.32%.

For the compound `Cc1ccc(C)c(S(=O)(=O)N2CC(=O)Nc3ccccc32)c1`, the Potency was 23.8 µM (active). Turning to `COc1ccc(CNC(=O)C(C)n2nc(C)c3c(C)n(-c4ccccc4)nc3c2=O)c(OC)c1` (stereo not drawn), the Potency was 26.7 µM (active). Consider `CN(Cc1ccccc1F)c1cc2c(c3c1ccn3C)C1CCC2O1` (stereo not drawn), for which the max response, negative = inhibition was -4.37%. Still for that read-out and setting: the figure for `Cc1ccc(F)c(S(=O)(=O)NC(=O)C2(C)CCN2C(=O)c2ccco2)c1` (stereo not drawn) is -2.63%.
